# High-throughput results as filed in PubChem.
# Many of the other results were omitted from the sample, so hits are more common in it than they were.
# Methyltransferases = Primary Screen for Target Class Profiling of Small Molecule Inhibitors of Methyltransferases | AID 1745853, 2022 | calls only at 40 µM | 3.9% of 25,000 active | purified enzyme, MTase-Glo SAH luminescence; stronger effect = lower value; call rule not given here
#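 Each enzyme was assayed with SAM and its substrate. SAH formation detected by MTase-Glo luminescence; single-point 40 uM screen[…].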
# Numbers without * were called inactive; i = inactive; + = active, no number. On the % scale 0 is the no-effect control and ±100 the full control effect.
SMILES,Methyltransferases
CC1(C(=O)NCc2ccccc2)Cn2c(cc3ccccc32)C(=O)N1Cc1ccc(F)cc1 (centres undefined),i
CCC1c2ccc(C)n2CCN1C(=O)Nc1ccccc1F (centres undefined),i
O=C(Cn1nc2n(CCc3ccccc3)c(=O)c3ccccc3n2c1=O)Nc1cc(F)ccc1F,i
Nc1ncnc2c1c(-c1cccc(OCc3ccccc3)c1)cn2C1CC(CN2CCCC2)C1 (centres undefined),+
Cc1ccc(N2C(=O)CSc3c(c4ccccc4n3C)C2C(=O)NCc2ccccc2)cc1C (centres undefined),i
CCc1cccc(N2C(=O)c3ccccc3CC2(C)C(=O)NCc2ccccc2C)c1 (centres undefined),i
Cc1cccc(NC(=O)Cn2c(=O)oc3cc(S(=O)(=O)N4CCCCC4)ccc32)c1C,i
CC(C)CCNC(=O)C1(C)Cn2c(ccc2-c2ccco2)C(=O)N1CCc1ccc(Cl)cc1 (centres undefined),i
CCN1C(=O)c2cc(C(=O)NCc3ccccc3Br)nn2CC1(C)C(=O)NC1CCCC1 (centres undefined),i
CC1(C)CCC(c2ccc(Cl)cc2)=C(CN2CCN(c3ccc(C(=O)NS(=O)(=O)c4ccc(N[C@H](CCN5CCOCC5)CSc5ccccc5)c(S(=O)(=O)C(F)(F)F)c4)cc3)CC2)C1,+
CCCn1c(=O)c2ccccc2n2c(SCc3ccc(F)cc3Cl)nnc12,i
COC(=O)c1cc(OC)cc(OC)c1C(=O)c1c(OC)cc2c(c1O)C1CCCC(C)(O2)O1 (centres undefined),i
Nc1c2c(nc3ccccc13)CCCC2,+
COc1cccc(CNC(=O)CSc2nnc3n(CCc4ccccc4)c(=O)c4ccccc4n23)c1,i
CC(=O)OC1CC(=O)C2(C)C3CC4=C(OC(C)CC4=O)OC3(C)CCC2C1(C)C (centres undefined),+
C=Cc1ccc(Cn2nc3n(CC(C)C)c(=O)c4ccc(C(=O)NCC(C)C)cc4n3c2=O)cc1,i
O=C(Cn1c(=O)n2nc(-c3ccccc3)nc2c2ccccc21)N1CCN(c2ccc(F)cc2)CC1,i
CC1CCC(NC(=O)C2(C)Cn3c(nc4ccccc43)C(=O)N2Cc2cccc(Cl)c2)CC1 (centres undefined),i
CCCn1c(=O)c2ccc(C(=O)NC3CCCCC3)cc2n2c(=O)n(CC(=O)NC(C)(C)C)nc12,i
COc1cc(N2CCOCC2)ccc1Nc1ncc(F)c(Nc2ccccc2NS(C)(=O)=O)n1,+
CCOC(=O)c1cc2n(n1)CC(C)(C(=O)NC1CCCC1)N(c1ccccc1F)C2=O (centres undefined),i
CN(C)C(=O)Nc1cccc(-c2ccc(N(C)C)cc2)c1,i
CCc1ccc(-c2cc3n(n2)CC(C)(C(=O)NC2CCCCC2)N(Cc2ccccc2)C3=O)cc1 (centres undefined),i
CCCN1C(=O)c2cc(C(=O)NCc3ccccc3Cl)nn2CC1(C)C(=O)NC1CCCC1 (centres undefined),i
CCOC(=O)c1cnc2ccc(C)cc2c1Nc1cccc(C)c1,i
SMILES,Methyltransferases
C=C(C)C(=O)O[C@H]1[C@H]2C(=C)C(=O)O[C@@H]2/C=C(\CO)CC/C=C(/C=O)[C@@H]1O,i
Nc1nc(NC2CC2)cc(-c2cccc(Cl)c2Cl)n1,+
CC(=O)O[C@H]1[C@H](OC(=O)C(C)C)[C@]2(C)OC3(CC[C@]2(C)[C@H]2CCC[C@]4(CO4)[C@]12C)COC(=O)C3 (some centres undefined),i
CCCn1c(=O)c2ccc(C(=O)NC(C)C)cc2n2c(SCc3cccc(C)c3)nnc12,i
CC1CCCCC1NC(=O)C1(C)Cn2c(ccc2-c2ccco2)C(=O)N1Cc1ccccc1F (centres undefined),i
CC(C)Cn1c(=O)c2ccc(C(=O)NC(C)C)cc2n2c(=O)n(CC(=O)Nc3ccc(Cl)cc3)nc12,i
CCOC(=O)c1cc2n(n1)CC(C)(C(=O)NCc1ccccc1)N(c1ccc(OCC)cc1)C2=O (centres undefined),i
C/C=C/c1ccc2oc(-c3ccc(O)c(OC)c3)c(C)c2c1,i
CCCn1c(=O)c2ccc(C(=O)NC(C)CC)cc2n2c(=O)n(CC(=O)Nc3cccc(CC)c3)nc12 (centres undefined),i
O=c1cc(-c2ccccc2)oc2c(O)c(O)ccc12,i
NC(=Nc1ccc(CCNCc2cccc(Cl)c2)cc1)c1cccs1,+
N[C@@H](Cc1c[nH]c2ccccc12)C(=O)O,i
CCc1ccccc1N1C(=O)c2c(NC(C)=O)c3cc(F)ccc3n2CC1(C)C(=O)NC1CCCC1 (centres undefined),i
